Assay outcomes as filed in PubChem BioAssay.
Shown is part of a subset that was picked to be rich in hits.
Sm TGR inh – blocks Schistosoma mansoni thioredoxin glutathione reductase; Q962Y6; purified TGR, DTNB reduction, TNB absorbance 405 nm; Potency, µM (titrated, usually from 114 µM), for inactives: at the highest dose activity change, negative = inhibition, most hits filed as inhibitors; 3% of 360,000 active; AID 485364; note: potency is the fitted concentration of half-maximal effect; % is set by controls: 0 for no effect and ±100 for the full control effect; nearly all actives have a fitted effect of over 60% in size
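Kinetic colorimetric format: TGR-catalysed, NADPH-driven DTNB reduction monitored via TNB absorbance. Enzyme dispensed at 20 nM; compound exposure 15 min at room temperature before reaction start.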
Tb PYK inh – T. brucei pyruvate kinase inhibition. TbPYK enzyme, Kinase-Glo Plus ATP luminescence, 45 min. Potency, µM (titrated, usually from 76.8 µM), for the others: at the top dose activity, negative = inhibition, usual class: inhibitors. 0.12% of 410,000 active; note: potency is the fitted concentration of half-maximal effect; % is set by controls: 0 for no effect and ±100 for the full control effect; nearly all actives have a fitted effect of over 50% in size
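ADP (130 uM final) triggers the TbPYK reaction after compound addition; incubation is 45 min at room temperature. Kinase-Glo Plus is then added and luminescence imaged. Normalized data are fitted to concentration-effect curves.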
CHX counter – counter-screen hit for Shiga toxin inhibitors, cycloheximide; cell reporter, cycloheximide protein synthesis inhibition counterscreen; max response, %; 12% of 300,000 active; AID 2314; in the data active = max response mostly above about 13%, no sharp cut-off; inactive = mostly below about 14%; note: read at 38.3 µM for the half of the compounds with a filed dose; 0% is about no effect
LmPK inhibitor – inhibitors of Leishmania mexicana pyruvate kinase | Q27686 | purified LmPK, Kinase-Glo ATP luminescence, 1 h | Potency, µM (highest dose often 57.5 µM), inactives show at the top dose activity change, negative = inhibition, actives largely listed as inhibitors | 0.37% of 290,000 active | AID 1721; note: potency is the fitted concentration of half-maximal effect; % is set by controls: 0 for no effect and ±100 for the full control effect
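qHTS format; LmPK 0.1 nM; substrates PEP 0.5 mM and ADP 0.1 mM. One-hour room-temperature incubation, then coupled luciferase luminescence; 0.5 nM enzyme wells mark activation.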
Giardia FBPA inh – blocks Giardia fructose-bisphosphate aldolase activity; purified Giardia FBPA; Potency, µM (titrated, usually from 59.6 µM), inactives show at the highest dose activity, negative = inhibition, hits mostly inhibitors; 0.71% of 290,000 active; note: potency is the fitted concentration of half-maximal effect; % is set by controls: 0 for no effect and ±100 for the full control effect; nearly all actives have a fitted effect of over 55% in size
Target sequence (A8B2U2 whole entry, looked up): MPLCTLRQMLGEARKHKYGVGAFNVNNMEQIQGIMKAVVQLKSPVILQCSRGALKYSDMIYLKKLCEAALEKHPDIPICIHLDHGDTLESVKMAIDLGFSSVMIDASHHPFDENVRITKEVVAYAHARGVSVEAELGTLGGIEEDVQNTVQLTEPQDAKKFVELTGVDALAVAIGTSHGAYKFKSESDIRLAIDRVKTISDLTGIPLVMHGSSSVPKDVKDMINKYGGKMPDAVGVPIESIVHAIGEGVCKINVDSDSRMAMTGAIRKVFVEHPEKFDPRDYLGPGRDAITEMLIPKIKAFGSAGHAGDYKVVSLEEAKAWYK
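Giardia FBPA (40 nM reagent) was preincubated 10 min at RT with compound (up to 57.5 uM final), then substrate plus GAPDH/TPI/NAD/arsenate coupling system with diaphorase/resazurin was added; resorufin fluorescence (525/598 nm) was read after 20 min.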
Shiga toxin inh – inhibitors of Shiga toxin in Vero cells; Vero cells, Shiga toxin protein synthesis inhibition reporter; 9.2% of 290,000 active; inhibition, % at 38.7 µM; in the data active = inhibition mostly above about 28%, no sharp cut-off; inactive = mostly below about 43%; note: 0% is about no effect
* hit, by the source's call; ? = inconclusive; nt = no result shown; [ ] = another dose, or the depositor's remark. Unless noted, calls come from the whole dose curve; as a rule, active = well fitted curve in the direction sought with a large enough effect; inconclusive = small, poorly fitted or top-dose-only effect, or another doubt; inactive = no such curve, though single readings can be large; an effect the other way counts as inactive or inconclusive.

SMILES	Sm TGR inh	Tb PYK inh	CHX counter	LmPK inhibitor	Giardia FBPA inh	Shiga toxin inh
COc1cccc(-c2nc(CS(=O)CC(=O)N3CCC4(CC3)OCCO4)c(C)o2)c1 (configuration not stated)	5µM*	-7%	-2	0%	nt	-6
Cc1ccc(CCC(=O)Nc2ccc(C)c(C)c2)o1	-27%	-10%	19*	0%	nt	17
CCOC(=O)C1(Cc2ccccc2Cl)CCN(C(=O)c2cc(C)on2)CC1	-5%	-2%	28*	0%	3%	40*
COC(=O)c1c(C)[nH]c(C(=O)CSc2ccc(Cl)cc2)c1C	1%	-11%	30*	0%	-5%	42
CCOCCCNC(=O)c1ccc(Cn2c(=O)c3cccn3c3cccnc32)cc1	3%	1%	nt	nt	nt	nt
Cc1cc(C)n(CC(=O)Nc2ccc3c(c2)OCO3)c(=O)c1C#N	1%	-5%	nt	nt	nt	nt
CC(=O)N(Cc1ccccc1)c1c(N)nc(N)[nH]c1=O	nt	-4%	nt	nt	nt	nt
Cc1[nH]c2ccccc2c1C1(O)C(=O)N(Cc2ccccc2)c2ccc(Br)cc21 (configuration not stated)	-3%	-2%	nt	nt	nt	nt
CC(/C=N/NC(=O)c1ccco1)=C\c1ccccc1	7%	-6%	24*	3%[11.5 µM]	2%	89*
COc1ccc(-c2cc(C(=O)N/N=C(\C)c3cccnc3)c3ccccc3n2)cc1	2%	9%	12*	-2%	3%	53
OCCC1CN(Cc2ccccc2O)CCN1CCCc1ccccc1 (configuration not stated)	-13%	1%	-4	1%	2%	-7
O=C(Nc1ccccc1F)Nc1ccccc1F	-4%	-14%	35*	?	-1%	73*
CC1CCCCC1NC(=O)c1cc2ccccc2o1 (configuration not stated)	-6%	-8%	35*	0%	-1%	35*
CC1CC(=O)N(c2ccc(N(C)Cc3ccccc3)c([N+](=O)[O-])c2)C1=O (configuration not stated)	4%	5%	18*	-1%	-6%	54*
CC(C(=O)NCc1ccccc1)n1ccc2cc(S(=O)(=O)N3CCCC3)ccc21 (configuration not stated)	-7%	1%	nt	nt	nt	nt
COc1ccccc1N1CCN(C(c2cc3ccc(C)cc3[nH]c2=O)c2nnnn2C2CCCC2)CC1 (configuration not stated)	?	-3%	-3	5%	28µM*	4
COC(=O)c1ccc(NC(=O)CCc2c(C)nn(-c3ccc(N4CCOCC4)nn3)c2C)cc1	-3%	2%	nt	nt	nt	nt
C=C[C@@]1(C)CC[C@H](O)[C@H]2C(=O)CCC[C@@H]21	nt	nt	nt	nt	3%	nt
CN(C)S(=O)(=O)c1ccc(N2CCCC2)c(C(=O)Nc2nc(-c3ccc(F)c(F)c3)cs2)c1	3%	-2%	28*	-1%	-1%	32
O=C(Nc1cccc(-c2csc(Nc3cccc(C(F)(F)F)c3)n2)c1)c1ccccc1	11%	0%	-1	-3%	-6%	8
CN(C)c1ccc(/C=C/C(=O)c2c(O)c3ccccc3oc2=O)cc1	0%	-13%	9	-17%	-6%	20
O=C(NNC(=S)Nc1ccc(F)c(Cl)c1)c1ccccc1Br	19%	-11%	12	2%	14%	43*
Cc1cc(O)c(C(c2ccccc2)N2CCN(c3ccccc3)CC2)c(=O)n1Cc1ccco1 (configuration not stated)	3.2µM*	-2%	nt	nt	nt	nt
CCN(CC)S(=O)(=O)c1ccc(NC(=O)c2ccccn2)cc1	-25%	-3%	30*	?	1%	96*
COc1ccc(OCC(=O)NNC(=S)NC(=O)c2ccc(Br)o2)cc1	?	-4%	-3	-5%	nt	-11
SMILES	Sm TGR inh	Tb PYK inh	CHX counter	LmPK inhibitor	Giardia FBPA inh	Shiga toxin inh
c1ccc(-c2ccc3cnccc3n2)cc1	nt	2%	nt	nt	nt	nt
N#CC(C#N)=Cc1ccc(OC(=O)c2ccccn2)cc1	8.9µM*	-3%	9	-4%	-1%	17
COc1cccc(NC(=O)CN(C)CC(=O)Nc2ccc(Br)cc2)c1	-1%	6%	3	-1%	-8%	27
CCN(CC)c1ccc(NC(=O)c2ccc3c(c2)OCO3)c(C)c1	0%	?	17*	1%	2%	13
O=C(CCc1ccccc1)NNC(=S)NC(=O)c1ccccc1	8%	1%	14	-12%	14%	12
CC(=O)Nc1ccccc1C(=O)OCC(=O)c1ccc2c(c1)OCCO2	8%	2%	32*	1%	1%	98*
